# Screening data (PubChem)
# Most compounds without a hit are left out; they make up all but 11% or so of the library.
# L3MBTL1 block = blocks human L3MBTL1; AID 485360; Potency, µM (highest dose often 57.1 µM), inactives show at the highest dose activity, negative = inhibition, actives largely listed as inhibitors; 0.66% of 230,000 active; AlphaScreen L3MBTL1–H3K9me1 peptide binding; further: on the % scale 0 is the no-effect control and ±100 the full control effect; nearly all actives have a fitted effect of over 60% in size
#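 L3MBTL1 (50 nM) pre-complexed 30 min with biotinylated H3(1-15)K9me1 peptide (75 nM), then compounds added for 30 min at room temperature; AlphaScreen streptavidin donor/nickel chelate acceptor beads (10 ug/mL final) read after 30 min dark incubation.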
# G9a block = G9a (human) methyltransferase inhibition; G9a H3K9 monomethylation, AlphaScreen, 2 h; 8.8% of 350,000 active; AID 504332; Potency, µM (highest dose often 102 µM), for inactives: top-dose activity, negative = inhibition, usual class: inhibitors; further: on the % scale 0 is the no-effect control and ±100 the full control effect; nearly all actives have a fitted effect of over 75% in size
# Target sequence (Q96KQ7 913-1193 limits assumed): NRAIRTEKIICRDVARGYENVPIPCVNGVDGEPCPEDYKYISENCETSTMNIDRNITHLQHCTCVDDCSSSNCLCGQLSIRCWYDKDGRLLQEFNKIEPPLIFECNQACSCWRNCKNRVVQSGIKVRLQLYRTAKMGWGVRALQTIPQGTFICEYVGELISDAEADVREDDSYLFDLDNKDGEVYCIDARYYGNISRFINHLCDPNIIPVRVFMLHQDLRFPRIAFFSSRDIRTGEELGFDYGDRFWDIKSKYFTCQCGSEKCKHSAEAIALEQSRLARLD
#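 Enzyme 20 nM + cpd, 15 min RT; add b-H3K9 pep 500 nM / SAM 20 uM; 2 h RT; anti-H3K9me1 Ab 0.5 ug/mL + SA donor / anti-rabbit acceptor beads 20 ug/mL each, 10 min; AlphaScreen read.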
# JMJD2A Tudor inh = JMJD2A Tudor domain (human) inhibition | AlphaScreen JMJD2A-Tudor / H3K4me3 peptide binding | Potency, µM (highest dose often 114 µM), for the others: at the top dose activity change, negative = inhibition, actives largely listed as inhibitors | 4.4% of 390,000 active; further: on the % scale 0 is the no-effect control and ±100 the full control effect; nearly all actives have a fitted effect of over 50% in size
# HP1b binding inh = blocks HP1-beta chromodomain binding to methylated histone tails. P83916. AlphaScreen HP1-beta / biotin-H3K9me3 peptide binding. Potency, µM (titrated, usually from 114 µM), for the others: at the top dose activity change, negative = inhibition, actives largely listed as inhibitors. 0.56% of 390,000 active. AID 540317; further: nearly all actives have a fitted effect of over 70% in size
# Target sequence (P83916 whole entry, looked up): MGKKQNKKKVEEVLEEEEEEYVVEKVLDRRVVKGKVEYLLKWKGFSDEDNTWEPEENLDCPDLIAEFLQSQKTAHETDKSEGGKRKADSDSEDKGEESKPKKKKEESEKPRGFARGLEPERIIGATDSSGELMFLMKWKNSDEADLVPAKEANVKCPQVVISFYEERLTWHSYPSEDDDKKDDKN
#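 AlphaScreen: HP1-beta (50 nM) preformed 30 min with biotin-H3(1-18)K9me3 peptide (50 nM) in PBS pH 7.4, 0.01% Tween-20. Compound added for 30 min at RT, then streptavidin donor/nickel chelate acceptor beads (10 ug/mL) for 30 min.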
# BAZ2B block = blocks human BAZ2B; Potency, µM (highest dose often 114 µM), for inactives: at the top dose activity change, negative = inhibition, usual class: inhibitors; Q9UIF8; AlphaScreen BAZ2B-H3K14Ac peptide displacement; 4.4% of 360,000 active; AID 504333; further: on the % scale 0 is the no-effect control and ±100 the full control effect; nearly all actives have a fitted effect of over 60% in size
#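 AlphaScreen luminescence quantifies BAZ2B engagement of H3K14Ac peptide; the protein and biotinylated peptide are both at 50 nM final, buffer PBS pH 7.4 with 0.01% Tween-20, all steps at room temperature.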
# * marks the source's active call; other numbers are inactive results; ? = inconclusive; / = no result shown; ! = a repeat was not active; [ ] = dose if it differs, or a comment. The call rests on the fitted dose curve; in most records, active means well fitted inhibition curve with a large enough effect; inconclusive means small, poorly fitted or top-dose-only effect; inactive means no such curve, though single readings can be large or run the other way. Potency means the concentration at half of the fitted maximal effect.
SMILES,L3MBTL1 block,G9a block,JMJD2A Tudor inh,HP1b binding inh,BAZ2B block
c1ccc(C2=Nn3c(nnc3-c3ccncc3)SC2)cc1,2%,?,-19%,12%,0%
Cc1ccc(NC(=O)COC(=O)C2CC(=O)N(Cc3ccccc3)C2)cc1S(=O)(=O)N(C)C (centres undefined),2%,40µM*,-4%[57.1 µM],31%,-17%
CCc1ccc(NCc2cc3cc(OC)c(OC)cc3n(CC(=O)Nc3cc(C)ccc3C)c2=O)cc1,/,-1%[59 µM],-15%,16%,-22%
CCN(CC)CCOc1cc2c(nn1)Oc1ccccc1N2C,3%,50µM*,?,7%,?
CCOCCOC(=O)C1=C(C)Nc2ccc(C)cc2S1,0%,16µM*,14µM*,-43%,?
Oc1ccccc1-c1n[nH]c(=S)n1Cc1ccco1,/,?,5.6µM*,-22%,-34%
COC(=O)c1ccc(NC(=O)CC2C(=O)N(c3cccc(C)c3)C(=O)N2C2CCCC2)cc1 (centres undefined),/,7.1µM*,0%,37%,-18%
Cc1c(C)n(Cc2ccccc2)c2ccc(C(=O)NCCCN3CCOCC3)cc12,/,50µM*,50µM*,-4%,?
O=C(Nc1ccc2oc(-c3ccncc3)nc2c1)c1ccc2c(c1)OCCO2,/,20µM*,56µM*,-19%,56µM*
N#Cc1ccccc1S(=O)(=O)N1CCN(C(=O)CCc2ccccc2)CC1,8%,4%[0.501 µM],-8%,24%,6%
O=C(Nc1cccc(O)c1)c1cc(-c2ccccc2F)no1,/,?,?,0%,-36%
O=c1[nH]c2ccccc2c(O)c1O,6%,0.71µM*,50µM*,?,2%
Cc1cc(OI)c(C(C)C)cc1-c1cc(C(C)C)c(OI)cc1C,/,7.9µM*,/,/,/
CCOC(=O)NC1Cc2ccccc2C1Sc1ccccn1 (centres undefined),/,9%,-14%,24%,43%
CCOC(=O)N1CCN(C2=C(NS(=O)(=O)c3ccc(NC(C)=O)cc3)C(=O)c3ccccc3C2=O)CC1,/,28µM*,?,-11%[57 µM],45µM*
COc1ccc(/C=C2\SC(=N)N(c3ccc(F)cc3)C2=O)cc1OC,/,-22%[59 µM],-7%,33%,-23%
O=C1C(O)=C(O)C(=O)C(O)=C1O,/,6.3µM*!,/,/,/
CC(C)CN(C(=O)COC(=O)c1ccc2c(c1)NC(=O)CS2)C1CCS(=O)(=O)C1 (centres undefined),0%,?,9%,?,12%
CCOc1ccc(CNC(=O)Cn2cc3c(n2)-c2c(oc(C(=O)N4CCOCC4)c2C)CC3)cc1,/,?,56µM*,27%,?
COC(=O)CC1C(=O)NCCN1C(=O)CSc1nnc(Nc2ccc(C)cc2)s1 (centres undefined),/,40µM*,-1%,36%,8%
COc1ccc(CN2CCc3c([nH]c4ccccc34)C2)c(OC)c1C,-5%,32µM*,1.3µM*,?,45µM*
Cc1ccc(C(=O)OCC(=O)c2ccc(S(=O)(=O)N3CCCCC3)cc2)o1,-10%,50µM*,?,-11%,-18%
Cc1ccc(NS(=O)(=O)c2cccc(C(=O)O)c2)cc1C,/,/,-11%,/,/
COc1cc(-c2csc(CCn3nc(C)cc3C)n2)cc(OC)c1OC,/,32µM*,-25%,-9%,-35%
CCN1CC(CN(C)Cc2nc(-c3ccco3)oc2C)CC1=O (centres undefined),-6%,79µM*,-7%,46%,-15%
SMILES,L3MBTL1 block,G9a block,JMJD2A Tudor inh,HP1b binding inh,BAZ2B block
CCCN(CC(=O)Nc1ccccc1OC)Cc1c(O)ccc2ccccc12,/,3.5µM*,56µM*,?,?
CCOC(=O)O[C@@H](C)OC(=O)[C@@H]1N2C(=O)[C@@H](NC(=O)[C@@H](N)c3ccccc3)[C@H]2SC1(C)C,/,27%[21.5 µM],/,/,/
CN(C)CCn1c(=O)n(Cc2ccco2)c(=O)c2c3c(sc21)CCCCC3,-10%,?,?,9%,?
CCOC(=O)c1ccc(S(=O)(=O)N2CCN(CC(O)COc3ccc(C#N)cc3)CC2)cc1 (centres undefined),/,35µM*,20µM*,-30%,56µM*
CCC(C)NC(=O)c1cc2n(n1)CCCN(Cc1ccc(C)cc1)C2=O (centres undefined),/,-2%[59 µM],-6%,-4%,-29%
Cc1ccc(N2C(=O)C(CN3CCCC3)C2c2ccccc2)cc1 (centres undefined),?,-35%,-30%,-12%,-25%
CCOc1ccc2nc(SCC(=O)N(CCOC)c3c(N)n(Cc4ccccc4)c(=O)[nH]c3=O)[nH]c2c1,4%,10µM*,6%,45%,-4%
CCOC(=O)c1cccc(NC(=O)N2Cc3ccccc3Oc3ncccc32)c1,/,5%[59 µM],-15%,36%,-18%
O=[N+]([O-])c1nn(-c2ccc3c(c2)OCCO3)n(O)c1=Nc1ccc(Cl)cc1,-10%,?,-30%,-5%,?
O=C(COC(=O)c1ccc[n+]([O-])c1)Nc1ccc([N+](=O)[O-])cc1Cl,0%,/,-11%,14%,/
NC(=O)c1cc[n+](CC2=C(C(=O)O)N3C(=O)[C@@H](NC(=O)[C@H](c4ccccc4)S(=O)(=O)[O-])[C@@H]3SC2)cc1,/,5.6µM*,/,/,/
CC(C)CC(=O)/C(=C/c1ccc(N(C)C)cc1)n1cncn1,/,17%[2.33 µM],-8%,26%,2%
COc1ccc(C=CC(=O)c2cc(O)ccc2O)cc1,/,/,40µM*,?,/
Cc1ccc(/C=C/C(=O)NCCc2c[nH]c3ccccc23)o1,-21%,45µM*,-32%,?,/
O=C(O)C1CSC2(CCN(Cc3ccccc3)CC2)N1 (centres undefined),43%,7.1µM*,10µM*,?,56µM*
O=C(Nc1ccc2nc3n(c(=O)c2c1)CCCCC3)c1ccccn1,8%,25µM*,-24%,9%,-27%
Cc1ccc(-c2nnc(-c3cccc(Br)c3)o2)cc1,13%[11.4 µM],11%[59 µM],50µM*,-7%,8%
N#C/C(=C/c1cccc(O)c1)C(=O)NCc1ccc(Cl)cc1,/,1%,-22%,-3%,-19%
C#CCOCCOCCOCCNc1nc(N2CCN(C(=O)[C@H](Cc3cc4ccccc4[nH]3)n3cc([C@@H](N)C(C)CC)nn3)CC2)nc(N2CCN(C(=O)[C@H](Cc3cc4ccccc4[nH]3)n3cc([C@@H](N)Cc4ccc(O)cc4)nn3)CC2)n1 (some centres undefined),?,-7%[12.7 µM],/,/,11µM*
Cc1ccc(C(=O)CC(C(=O)O)c2cn(CCC#N)c3ccccc23)cc1 (centres undefined),2%,?,50µM*,?,3%
COc1ccc(NS(=O)(=O)c2ccc(N3CCOCC3)c(NC(=O)c3ccccc3Cl)c2)cc1,-9%,13%[59 µM],-28%,-1%,-5%
CCOC(=O)c1c(-c2ccccc2)oc2ccc(O)c(CN3CCCC3)c12,2%,45µM*,-11%,10%,-30%
COc1ccc(/C=C2\SC(=O)N(CCCC(=O)Nc3ccc(C(=O)O)cc3)C2=O)cc1OC,/,9%,-4%,15%,-2%
CC(C)c1ccc(S(=O)(=O)NCc2nc3cccnc3n2Cc2ccc(F)cc2)cc1,/,7%[59 µM],7%,23%[57 µM],-1%
CCc1ccc(NCc2cc3cc4c(cc3n(CC(=O)Nc3ccccc3Cl)c2=O)OCO4)cc1,/,?,-33%,-10%,?
